In all, about 360,000 compounds went through this assay and about 6,000 (1.7%) were called active. Another 8% or so got no clear call; they are omitted. Shown is part of a subset that was picked to be rich in actives. Unmarked numbers belong to inactive results. Calls come from the whole dose curve; as a rule, active = well fitted cell-killing curve with a large enough effect; inconclusive = small, poorly fitted or top-dose-only effect, or effect the other way; inactive = flat fitted curve, though single readings scatter.
Assay: qHTS for induction of synthetic lethality in tumor cells producing 2HG: qHTS for the HT-1080-NT fibrosarcoma cell line;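 note: NT is the 2HG producing partner of a matched IDH1 knockdown line; nearly all actives have a fitted effect of over 55% in size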;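 for activity, negative = less viability: 0% = DMSO-treated cells and -100% = media-only wells without cells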
Settings: HT-1080-NT fibrosarcoma viability, CellTiter-Glo ATP luminescence, 48 h; series mostly up to 46.1 µM; activity, negative = less viability: at the top concentration
How it was run: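 Compounds were tested in concentration-response format on HT-1080-NT cells for 48 hours at 37 degrees C. Cell viability came from CellTiter-Glo luminescence; curves were classified by r2, response magnitude and activity.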
Potency is the fitted concentration of half-maximal effect.

SMILES | activity, negative = less viability | Potency
Cc1cc(C)c2c(=O)n3c(nc2c1)C(CC(C)C)NC(=O)c1cc2ccccc2cc1-3 (stereo not given) | 4.37% | 
Cc1[nH]n(-c2ccc(Cl)cc2)c(=O)c1/C=N/n1c(C)nc2ccccc2c1=O |  | 23.1 µM (active)
CCCCn1nnnc1C(c1ccccc1)N1CCN(c2ccccc2OC)CC1 (stereo not given) | -0.82% | 
Cc1ccc(NC(=S)N(CCCN2CCC(C)CC2)Cc2ccco2)cc1 | 0.938% | 
Cc1ccc(-c2nc3ccc(Br)cn3c2Cc2ccccc2C(F)(F)F)cc1 | -23.8% | 
N#Cc1ccc(-c2ccc3nccn3c2)cc1 | 11.3% | 
COc1cccc(-c2ccc3c(c2)N(Cc2ccccc2OC)C(=O)C(C)S3)c1 (stereo not given) | 14% | 
COc1ccc(CCNS(=O)(=O)c2cccc3cccnc23)cc1OC | -4.27% | 
CCCOc1ccccc1C1CC(=O)Nc2cc3c(cc21)OCO3 (stereo not given) |  | 8.2 µM (active)
CC(=O)c1ccc(Nc2nc(C(N)c3ccccc3Cl)cs2)cc1 (stereo not given) | -21.8% | 
CCc1nc2c(OCCOc3ccccc3)cccn2c1N(C)C(=O)c1ccc(OC)cc1 | 0.153% | 
O=C(Nc1ccccc1)c1ccccc1Br | -0.814% | 
COc1cccc(-n2nc(C(=O)N3CCN(Cc4ccccc4)CC3)c3ccccc3c2=O)c1 | -15.9% | 
CC(C)CN1C(=O)CN(S(C)(=O)=O)CC1(C)C(=O)NCc1ccccc1 (stereo not given) | 25.9% | 
Nc1nc(NCC2CCCO2)nc(Nc2ccccc2F)c1[N+](=O)[O-] (stereo not given) | -0.899% | 
CCCC(=O)Nc1nc2ccc(NC(=O)c3c(F)c(F)c(OC)c(F)c3F)cc2s1 |  | 1.03 µM (active)
C#CCNC(=O)C[C@@H]1C[C@@]2(C(=O)OCC)CCCC=C2N(Cc2ccco2)C1=O | 16.7% | 
Cc1cn([C@H]2C[C@H](O)[C@@H](/C=C/C(=O)NCCCc3ccccc3)O2)c(=O)[nH]c1=O | -2.92% | 
Cc1ccc(NC(=S)N(CCN2CCCCC2)Cc2ccco2)cc1C | -4.57% | 
COC(=O)[C@]12CCCCC=C1N(Cc1ccc3c(c1)OCO3)C(=O)[C@H](CC(=O)N1CCOCC1)C2 | 8.8% | 
CC(=O)c1ccc(Nc2nc(C(N)c3ccccc3)cs2)cc1 (stereo not given) | -1.4% | 
Cc1ccc(C)c(NC(=O)c2ccc3nccnc3c2)c1 | -1.09% | 
C[N+](C)(C)CCNC(=O)c1c[nH]c2ccccc12 | 18.4% | 
FC(F)(F)Oc1ccccc1C(c1nnnn1C1CCCCC1)N1CCN(C/C=C/c2ccccc2)CC1 (stereo not given) | -25.6% | 

SMILES | activity, negative = less viability | Potency
Cc1ccc(C(=O)OCC(=O)NC2CCCCCCC2)cc1C | 17.5% | 
Cc1ccc(-n2c(SCC(=O)N/N=C/C=C/c3ccccc3[N+](=O)[O-])nc3ccccc3c2=O)cc1 | 4.46% | 
COc1ccccc1Cc1c(-c2ccc(Cl)cc2)nc2ccc(Cl)cn12 | -12.4% | 
CCCCCCCN=C(C)c1ccccc1O | 19.4% | 
CCCCCc1c(Cc2ccccc2)ncn1CCc1ccccc1OC |  | 18.4 µM (active)
CS(=O)(=O)Nc1cccc(C2=NN(C(=O)c3cccc(F)c3)C(c3cccs3)C2)c1 (stereo not given) | -17.5% | 
CC1(C(=O)NS(=O)(=O)c2cccc(F)c2)CCN1C(=O)Cc1ccc(Cl)cc1Cl (stereo not given) | 8.06% | 
CC(C)C1CC2=C(C(=O)OC(C)(C)O2)C(c2ccc(F)cc2)O1 (stereo not given) | 0.447% | 
O=S1(=O)CC(N2CCN(c3ccccn3)CC2)CN1Cc1ccc(F)cc1 (stereo not given) | 4.82% | 
CCn1c(/C=C/c2ccc([N+](=O)[O-])o2)nc2ccccc2c1=O |  | 2.59 µM (active)
COc1ccc(C2CC(c3ccccc3)=NN2C(=O)COC(=O)COc2ccccc2)cc1 (stereo not given) | 5.99% | 
O=C1NC(c2cccc(Cl)c2)Nc2ccccc21 (stereo not given) |  | 11.6 µM (active)
O=[N+]([O-])c1ccc(N2CCOCC2)cc1 | -6.24% | 
CC1(C)OC(=O)C2=C(C[C@@H](C3CC3)O[C@H]2c2ccc(Cl)cc2)O1 | 14.9% | 
COc1cc(C(C)=O)ccc1OC(C)C(=O)Nc1ccc(S(=O)(=O)N2CCCC2)cc1 (stereo not given) | 4.84% | 
CO[C@@H]1CN(C)C(=O)c2cc(NC(=O)Nc3cc(F)ccc3F)ccc2OC[C@H](C)N(C(=O)c2ccccn2)C[C@@H]1C | 2.75% | 
O=C(NC(Nc1nc2ccc([N+](=O)[O-])cc2s1)(C(F)(F)F)C(F)(F)F)c1ccccc1 |  | 5.17 µM (active)
CC(C)Nc1ncnc2c1ncn2[C@H]1CN(Cc2ccncc2)C[C@@H](CO)O1 | 13.7% | 
Cc1ccc(OCC(=O)Nc2ccc(N3CCN(C(=O)c4ccco4)CC3)cc2)c(C)c1 | -2.23% | 
Cc1ccnc(NC(=O)c2ccoc2C)c1 | -27.2% | 
CCc1nnc(NC(=O)c2ccc(S(=O)(=O)NC3CCCCC3)cc2)s1 |  | 6.31 µM (active)
COc1ccc(CC(NC(C)=O)C(=O)NC2CCN(C(=O)C3CC3)CC2)cc1OC (stereo not given) | 21% | 
COc1cccc(-n2c(SCC(=O)NC3CCCCC3)nc3n[nH]c(C)c3c2=N)c1 |  | 14.6 µM (active)
CCOC(=O)[C@]12CCC=C1N(CCC1=CCCCC1)C(=O)[C@H](CC(=O)NCc1ccc(C)o1)C2 | 9.86% | 

SMILES | activity, negative = less viability | Potency
C#CCOCCOCCOCCNc1nc(N2CCN(C(=O)CCCCCCCCCCNC(=O)[C@H]([C@@H](C)CC)n3cc(CCCCN=C(N)N)nn3)CC2)nc(N2CCN(C(=O)CCCCCCCCCCNC(=O)[C@H](CO)n3cc(CCCSC)nn3)CC2)n1 |  | 23.1 µM (active)
O=C(O)CC1(CC(=O)Nc2cccc(C(F)(F)F)c2)CCCC1 | -9.72% | 
O=[N+]([O-])c1ccc(CN2CC(N3CCC(c4ccccc4)CC3)CS2(=O)=O)cc1 (stereo not given) | 2.9% | 
COc1ccccc1-n1c(SCC(=O)Nc2cccc(C(=O)O)c2)nnc1-c1ccccc1O | 12.6% | 
CCN(/N=C/c1ccccc1)c1cc(=O)n(C)c(=O)[nH]1 | 12.6% | 
COc1ccc(C(=O)NCC[N+](C)(C)C)cc1 | 21.8% | 
CC(=O)c1ccccc1NC(=O)COC(=O)C1COc2ccccc2O1 (stereo not given) | 1.1% | 
CN1OC[C@@H]2CN(C(=O)c3cccc4ccccc34)[C@H](c3ccc(N4CCCCC4)cc3)C[C@@H]21 | 16.6% | 
COc1cccc(/C=N/NC(=O)CNC(=O)c2ccc(S(=O)(=O)N3CCOCC3)cc2)c1OC | -6.44% | 
CC(C)OC(=O)c1ccc(NCc2cc(O)ccc2O)cc1Cl |  | 20.6 µM (active)
CN1CCN(c2ccc3c(c2)OC[C@H](Cc2ccccc2)NS3(=O)=O)CC1 | 9.78% | 
O=C(NCCc1ccc(Cl)cc1)c1cccc(N2CCCC2=O)c1 | 12.6% | 
COC(=O)c1ccc2nc(-c3ccccc3)c(Cc3ccc(OC)cc3C)n2c1 | 9.2% | 
CC(OC(=O)c1ccc(NC(=O)CC#N)cc1)C(=O)Nc1ccc(S(=O)(=O)N2CCCC2)cc1 (stereo not given) | -0.404% | 
Fc1cccc(Cc2c(-c3cccc(Cl)c3)nc3ccc(Br)cn23)c1 | -23.5% | 
CCOC(=O)c1cc(-c2sc(NC(=O)c3ccccc3)nc2C)n(-c2ccc(Br)cc2)n1 | -3.27% | 
Cc1c(CN2CCC(CO)(CCOc3ccccc3)CC2)[nH]c2ccc(Cl)cc12 |  | 25.9 µM (active)
Cc1cc(NC(=O)CCN2CCN(Cc3ccccc3)CC2)ccc1Br |  | 20.6 µM (active)
Cc1cc(C(=O)CCl)c(C)n1CC1COc2ccccc2O1 (stereo not given) |  | 14.6 µM (active)
O=C1CCC(C(=O)OCC(=O)Nc2ccc(OC(F)F)cc2)=NN1 | -0.926% | 
O=C(NC1CCCCCC1)c1cccnc1Sc1ccc(Cl)cc1 | -21.3% | 
CC(C)c1ccc(CC(=O)N2CCC2(C)C(=O)NS(=O)(=O)c2ccc(C(C)(C)C)cc2)cc1 (stereo not given) | 2.38% | 

Reference: PubChem BioAssay AID686970 (National Center for Advancing Translational Sciences (NCATS), 2013)
